In all, about 33,000 sequences were measured (“e-score”: median about -0.037, highest 2% from about 0.34 on). The full list was thinned out, with the highest values kept by preference.
molecular target: T1, GST-Rok (full length) (Bacillus subtilis subsp. subtilis str. …, UniProt O34857 1-191); test: protein binding microarray; Rok is a gene silencer of Bacillus subtilis; high values mean tight binding; conditions: protein: recombinant; tags: GST (pTH5325, pDEST15-Magic modified); dsDNA, one strand shown
T1 sequence: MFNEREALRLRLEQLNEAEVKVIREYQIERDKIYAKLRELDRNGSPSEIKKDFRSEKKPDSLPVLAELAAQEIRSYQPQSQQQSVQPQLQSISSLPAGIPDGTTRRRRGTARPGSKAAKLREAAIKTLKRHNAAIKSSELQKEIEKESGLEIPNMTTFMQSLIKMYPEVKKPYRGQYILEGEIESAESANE
Method in brief: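 Each has a 25-mer constant primer and a 35-mer variable part from a de Bruijn sequence of order 10, covering every non-palindromic 8-mer at least 32 times (palindromic 16). Preference for each 8-mer is given as a rank-based, unitless enrichment score (E-score). Its range runs from 0.5 (most favored) to −0.5 (most disfavored).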

Q: Which binding signal does the source give for ACTCTACT here?
A: Its binding signal is 0.27 E-score.

Q: How did the binding signal turn out when TATCTAGA was run?
A: The binding signal was 0.213 E-score.

Q: For CGTGGTAG, which binding signal is on record?
A: Its binding signal is 0.295 E-score.

Q: Which binding signal does the source give for AGACAACG here?
A: Its binding signal is -0.0674 E-score.

Q: CTAATCTC was tested. Which binding signal did it give?
A: The binding signal was 0.0718 E-score.

Q: How did the binding signal turn out when GACGACGC was run?
A: The binding signal was 0.0038 E-score.

Q: How did the binding signal turn out when AACAACTT was run?
A: The binding signal was 0.174 E-score.

Q: Which binding signal does the source give for AACAACTA here?
A: The binding signal was 0.292 E-score.

Q: For CCATCCGC, which binding signal is on record?
A: Its binding signal is -0.114 E-score.

Q: For ACACACCG, which binding signal is on record?
A: Its binding signal is 0.0452 E-score.

Q: Which binding signal does the source give for ACCGATAC here?
A: Its binding signal is 0.117 E-score.

Q: Which binding signal does the source give for CCTGGTCA here?
A: The binding signal was -0.133 E-score.

Q: ACTAGATG was tested. Which binding signal did it give?
A: Its binding signal is 0.339 E-score.

Q: With GAAGACTC as the sequence, how does the binding signal read?
A: The binding signal was -0.114 E-score.

Q: GCCGATGA was tested. Which binding signal did it give?
A: The binding signal was -0.108 E-score.

Q: How did the binding signal turn out when CGCCCTTA was run?
A: The binding signal was -0.158 E-score.

Q: For ATATTTAC, which binding signal is on record?
A: The binding signal was 0.379 E-score.

Q: GGTAGCGA was tested. Which binding signal did it give?
A: The binding signal was 0.0576 E-score.

Q: Which binding signal does the source give for CTCAACTA here?
A: The binding signal was 0.13 E-score.

Q: With AAGCTATA as the sequence, how does the binding signal read?
A: The binding signal was 0.231 E-score.

Q: How did the binding signal turn out when AACGGCTG was run?
A: Its binding signal is 0.0377 E-score.

Q: Which binding signal does the source give for GAAAACTC here?
A: The binding signal was -0.114 E-score.

Q: ACCAGAGG was tested. Which binding signal did it give?
A: The binding signal was -0.0915 E-score.

Q: For AACTACGA, which binding signal is on record?
A: Its binding signal is 0.292 E-score.

Q: For CTTAATGC, which binding signal is on record?
A: Its binding signal is 0.13 E-score.

Q: With ATGTCCGG as the sequence, how does the binding signal read?
A: Its binding signal is -0.00967 E-score.

Q: With GTAATTAA as the sequence, how does the binding signal read?
A: Its binding signal is 0.181 E-score.

Q: TGCCAGCA was tested. Which binding signal did it give?
A: The binding signal was 0.156 E-score.

Q: ATATATTG was tested. Which binding signal did it give?
A: Its binding signal is 0.372 E-score.

Q: ACTATAGC was tested. Which binding signal did it give?
A: Its binding signal is 0.164 E-score.

Q: For CTTATAGA, which binding signal is on record?
A: Its binding signal is 0.112 E-score.

Q: Which binding signal does the source give for AGTGAAAC here?
A: The binding signal was -0.00421 E-score.

Q: For CTGGTATA, which binding signal is on record?
A: Its binding signal is 0.303 E-score.

Q: For GAGTAATA, which binding signal is on record?
A: The binding signal was 0.318 E-score.

Q: Which binding signal does the source give for GTTATTTA here?
A: Its binding signal is 0.197 E-score.

Q: How did the binding signal turn out when GTATTAAA was run?
A: The binding signal was 0.109 E-score.

Q: With CAACTATC as the sequence, how does the binding signal read?
A: The binding signal was 0.192 E-score.

Q: Which binding signal does the source give for CCTAAACC here?
A: The binding signal was -0.152 E-score.

Q: GCGAGAAA was tested. Which binding signal did it give?
A: The binding signal was -0.035 E-score.

Q: Which binding signal does the source give for AGAGGACT here?
A: The binding signal was -0.176 E-score.

Q: TCAGGACA was tested. Which binding signal did it give?
A: Its binding signal is -0.136 E-score.

Q: With CTGTAGAA as the sequence, how does the binding signal read?
A: Its binding signal is 0.345 E-score.

Q: With AACCACGT as the sequence, how does the binding signal read?
A: The binding signal was -0.0233 E-score.

Q: With ACTAATAC as the sequence, how does the binding signal read?
A: The binding signal was 0.265 E-score.

Q: With GAAAACCA as the sequence, how does the binding signal read?
A: Its binding signal is -0.118 E-score.

Q: For CTACATTA, which binding signal is on record?
A: The binding signal was 0.355 E-score.

Q: With GCTAGTAC as the sequence, how does the binding signal read?
A: The binding signal was 0.181 E-score.

Q: How did the binding signal turn out when CTCTAAAC was run?
A: Its binding signal is 0.0676 E-score.

Q: How did the binding signal turn out when TACTACGA was run?
A: Its binding signal is 0.275 E-score.

Q: TAATACGA was tested. Which binding signal did it give?
A: The binding signal was 0.377 E-score.

Q: With ATTTTGTA as the sequence, how does the binding signal read?
A: Its binding signal is 0.232 E-score.

Q: For AAGTAGTA, which binding signal is on record?
A: Its binding signal is 0.332 E-score.

Q: With CTGGAACA as the sequence, how does the binding signal read?
A: Its binding signal is -0.0188 E-score.

Q: Which binding signal does the source give for GGGTAGAC here?
A: Its binding signal is -0.127 E-score.

Q: Which binding signal does the source give for AAATCTAT here?
A: Its binding signal is 0.315 E-score.

Q: With TCTAGTAA as the sequence, how does the binding signal read?
A: Its binding signal is 0.351 E-score.

Q: Which binding signal does the source give for TACCTATA here?
A: The binding signal was 0.37 E-score.

Q: How did the binding signal turn out when ACCGGACC was run?
A: Its binding signal is -0.0925 E-score.

Q: With GCAGTAGA as the sequence, how does the binding signal read?
A: Its binding signal is 0.342 E-score.

Q: CAAACTAG was tested. Which binding signal did it give?
A: The binding signal was 0.329 E-score.

Q: Which binding signal does the source give for CTCAGTTC here?
A: Its binding signal is -0.0174 E-score.

Q: With ATGATATA as the sequence, how does the binding signal read?
A: The binding signal was 0.389 E-score.

Q: Which binding signal does the source give for GCAATCTA here?
A: Its binding signal is 0.361 E-score.

Q: How did the binding signal turn out when ATAATTTA was run?
A: The binding signal was 0.397 E-score.

Q: With CGCCCTAC as the sequence, how does the binding signal read?
A: Its binding signal is -0.152 E-score.

Q: How did the binding signal turn out when CAATAATA was run?
A: Its binding signal is 0.352 E-score.

Q: For ATCTTTAA, which binding signal is on record?
A: Its binding signal is 0.0286 E-score.

Q: With TCCAGTCA as the sequence, how does the binding signal read?
A: Its binding signal is -0.0213 E-score.

Q: How did the binding signal turn out when ACAAGTCG was run?
A: The binding signal was -0.122 E-score.

Q: Which binding signal does the source give for CGTCTCTA here?
A: The binding signal was -0.15 E-score.

Q: CTAATGAA was tested. Which binding signal did it give?
A: Its binding signal is 0.0765 E-score.

Q: TAATTCTA was tested. Which binding signal did it give?
A: The binding signal was 0.345 E-score.

Q: How did the binding signal turn out when GTAACTAC was run?
A: The binding signal was 0.394 E-score.

Q: ATACGATA was tested. Which binding signal did it give?
A: Its binding signal is 0.366 E-score.

Q: ATACTATC was tested. Which binding signal did it give?
A: Its binding signal is 0.378 E-score.

Q: Which binding signal does the source give for TAAACCTA here?
A: The binding signal was 0.181 E-score.

Q: GGATGTTA was tested. Which binding signal did it give?
A: Its binding signal is 0.0229 E-score.

Q: With CCACCTAA as the sequence, how does the binding signal read?
A: Its binding signal is -0.104 E-score.

Q: For CATAGTTA, which binding signal is on record?
A: Its binding signal is 0.244 E-score.

Q: With ATATAGCG as the sequence, how does the binding signal read?
A: Its binding signal is 0.349 E-score.

Q: With AATTCAGA as the sequence, how does the binding signal read?
A: The binding signal was 0.0748 E-score.

Q: How did the binding signal turn out when ATCGAAAC was run?
A: The binding signal was 0.0448 E-score.

Q: With AACCTCGC as the sequence, how does the binding signal read?
A: Its binding signal is -0.106 E-score.

Q: With ACGAAACA as the sequence, how does the binding signal read?
A: The binding signal was 0.0691 E-score.

Q: With GGGTAGAA as the sequence, how does the binding signal read?
A: The binding signal was 0.359 E-score.

Q: How did the binding signal turn out when GTACGGTA was run?
A: The binding signal was 0.232 E-score.

From article PMC6212790, “How bacterial xenogeneic silencer rok distinguishes foreign from self DNA in its resident genome”
